Experimental data: paper PMC11006913

What was measured:
Assay in all cases: PBM; 200 nM protein, PBS
Settings in all cases: dsDNA, one strand shown
HESX1 [1] = target: HESX1 (Homo sapiens, UniProt Q9UBX0 95-180, R165K)
HESX1 [2] = target: HESX1 (Homo sapiens, UniProt Q9UBX0 95-180)
PROP1 [3] = target: PROP1 (Homo sapiens, UniProt O75360 56-141)
HESX1 [4] = target: HESX1 (Homo sapiens, UniProt Q9UBX0 95-180, R109Q)
PROP1 [5] = target: PROP1 (Homo sapiens, UniProt O75360 56-141, R99H)
HESX1 [6] = target: HESX1 (Homo sapiens, UniProt Q9UBX0 95-180, P111T)
PROP1 [7] = target: PROP1 (Homo sapiens, UniProt O75360 56-141, F88S)
HESX1 [8] = target: HESX1 (Homo sapiens, UniProt Q9UBX0 95-180, F115L)
ALX1 [9] = target: ALX1 (Homo sapiens, UniProt Q15699 118-204, L144V)
ALX1 [10] = target: ALX1 (Homo sapiens, UniProt Q15699 118-204, L144R)
ALX1 [11] = target: ALX1 (Homo sapiens, UniProt Q15699 118-204)
VAX1 [12] = target: VAX1 (Homo sapiens, UniProt Q5SQQ9 86-172)
VAX1 [13] = target: VAX1 (Homo sapiens, UniProt Q5SQQ9 86-172, T142I)
VAX1 [14] = target: VAX1 (Homo sapiens, UniProt Q5SQQ9 86-172, K157R)
Sequence of VAX1 (Homo sapiens, UniProt Q5SQQ9 86-172, K157R) (Q5SQQ9 86-172 K157R): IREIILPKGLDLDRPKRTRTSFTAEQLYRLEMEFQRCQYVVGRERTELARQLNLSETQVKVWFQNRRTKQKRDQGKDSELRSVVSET

Sequence of HESX1 (Homo sapiens, UniProt Q9UBX0 95-180, R165K) (Q9UBX0 95-180 R165K): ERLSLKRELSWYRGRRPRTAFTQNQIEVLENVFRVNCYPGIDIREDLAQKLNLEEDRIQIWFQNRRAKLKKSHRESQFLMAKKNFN
Sequence of PROP1 (Homo sapiens, UniProt O75360 56-141, R99H) (O75360 56-141 R99H): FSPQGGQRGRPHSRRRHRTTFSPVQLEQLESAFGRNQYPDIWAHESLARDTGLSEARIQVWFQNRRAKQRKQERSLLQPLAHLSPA
Sequence of PROP1 (Homo sapiens, UniProt O75360 56-141, F88S) (O75360 56-141 F88S): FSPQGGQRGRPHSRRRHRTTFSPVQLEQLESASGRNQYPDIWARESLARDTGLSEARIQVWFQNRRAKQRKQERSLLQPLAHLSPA
Sequence of HESX1 (Homo sapiens, UniProt Q9UBX0 95-180, R109Q) (Q9UBX0 95-180 R109Q): as the sequence (Q9UBX0 95-180 R165K) above, with R15Q, K71R counted along it
Sequence of PROP1 (Homo sapiens, UniProt O75360 56-141) (O75360 56-141): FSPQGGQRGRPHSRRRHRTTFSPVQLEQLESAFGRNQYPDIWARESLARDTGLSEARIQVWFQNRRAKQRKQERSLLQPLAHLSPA
Sequence of HESX1 (Homo sapiens, UniProt Q9UBX0 95-180, P111T) (Q9UBX0 95-180 P111T): as the sequence (Q9UBX0 95-180 R165K) above, with P17T, K71R counted along it
Sequence of HESX1 (Homo sapiens, UniProt Q9UBX0 95-180) (Q9UBX0 95-180): as the sequence (Q9UBX0 95-180 R165K) above, with K71R counted along it
Sequence of HESX1 (Homo sapiens, UniProt Q9UBX0 95-180, F115L) (Q9UBX0 95-180 F115L): as the sequence (Q9UBX0 95-180 R165K) above, with F21L, K71R counted along it
Sequence of ALX1 (Homo sapiens, UniProt Q15699 118-204, L144R) (Q15699 118-204 L144R): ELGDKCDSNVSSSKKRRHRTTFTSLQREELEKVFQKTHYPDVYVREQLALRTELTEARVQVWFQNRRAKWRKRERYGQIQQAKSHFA
Sequence of VAX1 (Homo sapiens, UniProt Q5SQQ9 86-172, T142I) (Q5SQQ9 86-172 T142I): as the sequence (Q5SQQ9 86-172 K157R) above, with T57I, R72K counted along it
Sequence of VAX1 (Homo sapiens, UniProt Q5SQQ9 86-172) (Q5SQQ9 86-172): as the sequence (Q5SQQ9 86-172 K157R) above, with R72K counted along it
Sequence of ALX1 (Homo sapiens, UniProt Q15699 118-204, L144V) (Q15699 118-204 L144V): as the sequence (Q15699 118-204 L144R) above, with R27V counted along it
Sequence of ALX1 (Homo sapiens, UniProt Q15699 118-204) (Q15699 118-204): as the sequence (Q15699 118-204 L144R) above, with R27L counted along it

## GCAGCGCA
HESX1 [1]
  binding signal: 6.45 upbm affinity estimate (log intensity, higher = more binding, comparable within an allelic series)
HESX1 [2]
  binding signal: 6.27 upbm affinity estimate (log intensity, higher = more binding, comparable within an allelic series)
PROP1 [3]
  binding signal: 6.75 upbm affinity estimate (log intensity, higher = more binding, comparable within an allelic series)
HESX1 [4]
  binding signal: 6.54 upbm affinity estimate (log intensity, higher = more binding, comparable within an allelic series)
PROP1 [5]
  binding signal: 6.76 upbm affinity estimate (log intensity, higher = more binding, comparable within an allelic series)
HESX1 [6]
  binding signal: 6.47 upbm affinity estimate (log intensity, higher = more binding, comparable within an allelic series)
PROP1 [7]
  binding signal: 6.81 upbm affinity estimate (log intensity, higher = more binding, comparable within an allelic series)
HESX1 [8]
  binding signal: 6.53 upbm affinity estimate (log intensity, higher = more binding, comparable within an allelic series)

## CACGGCTC
HESX1 [1]
  binding signal: 6.57 upbm affinity estimate (log intensity, higher = more binding, comparable within an allelic series)
HESX1 [2]
  binding signal: 6.56 upbm affinity estimate (log intensity, higher = more binding, comparable within an allelic series)
HESX1 [4]
  binding signal: 6.55 upbm affinity estimate (log intensity, higher = more binding, comparable within an allelic series)
HESX1 [6]
  binding signal: 6.58 upbm affinity estimate (log intensity, higher = more binding, comparable within an allelic series)
HESX1 [8]
  binding signal: 6.53 upbm affinity estimate (log intensity, higher = more binding, comparable within an allelic series)

## AGCCTCGC
HESX1 [1]
  binding signal: 6.43 upbm affinity estimate (log intensity, higher = more binding, comparable within an allelic series)
HESX1 [2]
  binding signal: 6.5 upbm affinity estimate (log intensity, higher = more binding, comparable within an allelic series)
HESX1 [4]
  binding signal: 6.45 upbm affinity estimate (log intensity, higher = more binding, comparable within an allelic series)
HESX1 [6]
  binding signal: 6.49 upbm affinity estimate (log intensity, higher = more binding, comparable within an allelic series)
HESX1 [8]
  binding signal: 6.46 upbm affinity estimate (log intensity, higher = more binding, comparable within an allelic series)

## AACTCATA
HESX1 [1]
  binding signal: 7.51 upbm affinity estimate (log intensity, higher = more binding, comparable within an allelic series)
HESX1 [2]
  binding signal: 7.49 upbm affinity estimate (log intensity, higher = more binding, comparable within an allelic series)
HESX1 [4]
  binding signal: 7.12 upbm affinity estimate (log intensity, higher = more binding, comparable within an allelic series)
HESX1 [6]
  binding signal: 7.23 upbm affinity estimate (log intensity, higher = more binding, comparable within an allelic series)

## ATTAGCGA
HESX1 [1]
  binding signal: 9.89 upbm affinity estimate (log intensity, higher = more binding, comparable within an allelic series)
HESX1 [2]
  binding signal: 10.1 upbm affinity estimate (log intensity, higher = more binding, comparable within an allelic series)
PROP1 [3]
  binding signal: 10.2 upbm affinity estimate (log intensity, higher = more binding, comparable within an allelic series)
PROP1 [5]
  binding signal: 9.94 upbm affinity estimate (log intensity, higher = more binding, comparable within an allelic series)
HESX1 [6]
  binding signal: 8.88 upbm affinity estimate (log intensity, higher = more binding, comparable within an allelic series)
PROP1 [7]
  binding signal: 7.4 upbm affinity estimate (log intensity, higher = more binding, comparable within an allelic series)

## CTGGGCTC
HESX1 [1]
  binding signal: 6.43 upbm affinity estimate (log intensity, higher = more binding, comparable within an allelic series)
HESX1 [2]
  binding signal: 6.41 upbm affinity estimate (log intensity, higher = more binding, comparable within an allelic series)
ALX1 [9]
  binding signal: 6.37 upbm affinity estimate (log intensity, higher = more binding, comparable within an allelic series)
ALX1 [10]
  binding signal: 6.38 upbm affinity estimate (log intensity, higher = more binding, comparable within an allelic series)
HESX1 [4]
  binding signal: 6.43 upbm affinity estimate (log intensity, higher = more binding, comparable within an allelic series)
HESX1 [6]
  binding signal: 6.51 upbm affinity estimate (log intensity, higher = more binding, comparable within an allelic series)
HESX1 [8]
  binding signal: 6.39 upbm affinity estimate (log intensity, higher = more binding, comparable within an allelic series)
ALX1 [11]
  binding signal: 6.38 upbm affinity estimate (log intensity, higher = more binding, comparable within an allelic series)

## CAGTGCCG
HESX1 [1]
  binding signal: 6.35 upbm affinity estimate (log intensity, higher = more binding, comparable within an allelic series)
HESX1 [2]
  binding signal: 6.41 upbm affinity estimate (log intensity, higher = more binding, comparable within an allelic series)
HESX1 [4]
  binding signal: 6.49 upbm affinity estimate (log intensity, higher = more binding, comparable within an allelic series)
VAX1 [12]
  binding signal: 7.15 upbm affinity estimate (log intensity, higher = more binding, comparable within an allelic series)
HESX1 [6]
  binding signal: 6.42 upbm affinity estimate (log intensity, higher = more binding, comparable within an allelic series)
HESX1 [8]
  binding signal: 6.53 upbm affinity estimate (log intensity, higher = more binding, comparable within an allelic series)
VAX1 [13]
  binding signal: 7.27 upbm affinity estimate (log intensity, higher = more binding, comparable within an allelic series)
VAX1 [14]
  binding signal: 7.09 upbm affinity estimate (log intensity, higher = more binding, comparable within an allelic series)

## AGAGGAGC
HESX1 [1]
  binding signal: 6.5 upbm affinity estimate (log intensity, higher = more binding, comparable within an allelic series)
HESX1 [2]
  binding signal: 6.51 upbm affinity estimate (log intensity, higher = more binding, comparable within an allelic series)
HESX1 [4]
  binding signal: 6.44 upbm affinity estimate (log intensity, higher = more binding, comparable within an allelic series)
HESX1 [6]
  binding signal: 6.47 upbm affinity estimate (log intensity, higher = more binding, comparable within an allelic series)
HESX1 [8]
  binding signal: 6.59 upbm affinity estimate (log intensity, higher = more binding, comparable within an allelic series)

## TGGCGCCA
HESX1 [1]
  binding signal: 6.38 upbm affinity estimate (log intensity, higher = more binding, comparable within an allelic series)
HESX1 [2]
  binding signal: 6.62 upbm affinity estimate (log intensity, higher = more binding, comparable within an allelic series)
HESX1 [4]
  binding signal: 6.34 upbm affinity estimate (log intensity, higher = more binding, comparable within an allelic series)
HESX1 [6]
  binding signal: 6.49 upbm affinity estimate (log intensity, higher = more binding, comparable within an allelic series)
HESX1 [8]
  binding signal: 6.34 upbm affinity estimate (log intensity, higher = more binding, comparable within an allelic series)

## GAAGGAGC
HESX1 [1]
  binding signal: 6.42 upbm affinity estimate (log intensity, higher = more binding, comparable within an allelic series)
HESX1 [2]
  binding signal: 6.37 upbm affinity estimate (log intensity, higher = more binding, comparable within an allelic series)
PROP1 [3]
  binding signal: 6.66 upbm affinity estimate (log intensity, higher = more binding, comparable within an allelic series)
HESX1 [4]
  binding signal: 6.46 upbm affinity estimate (log intensity, higher = more binding, comparable within an allelic series)
PROP1 [5]
  binding signal: 6.54 upbm affinity estimate (log intensity, higher = more binding, comparable within an allelic series)
HESX1 [6]
  binding signal: 6.42 upbm affinity estimate (log intensity, higher = more binding, comparable within an allelic series)
PROP1 [7]
  binding signal: 6.62 upbm affinity estimate (log intensity, higher = more binding, comparable within an allelic series)
HESX1 [8]
  binding signal: 6.55 upbm affinity estimate (log intensity, higher = more binding, comparable within an allelic series)

## AGTTCAGC
HESX1 [1]
  binding signal: 6.57 upbm affinity estimate (log intensity, higher = more binding, comparable within an allelic series)
HESX1 [2]
  binding signal: 6.45 upbm affinity estimate (log intensity, higher = more binding, comparable within an allelic series)
HESX1 [4]
  binding signal: 6.48 upbm affinity estimate (log intensity, higher = more binding, comparable within an allelic series)
HESX1 [6]
  binding signal: 6.48 upbm affinity estimate (log intensity, higher = more binding, comparable within an allelic series)
HESX1 [8]
  binding signal: 6.59 upbm affinity estimate (log intensity, higher = more binding, comparable within an allelic series)

## AGGCAGCG
HESX1 [1]
  binding signal: 6.62 upbm affinity estimate (log intensity, higher = more binding, comparable within an allelic series)
HESX1 [2]
  binding signal: 6.5 upbm affinity estimate (log intensity, higher = more binding, comparable within an allelic series)
HESX1 [4]
  binding signal: 6.59 upbm affinity estimate (log intensity, higher = more binding, comparable within an allelic series)
HESX1 [6]
  binding signal: 6.59 upbm affinity estimate (log intensity, higher = more binding, comparable within an allelic series)
HESX1 [8]
  binding signal: 6.39 upbm affinity estimate (log intensity, higher = more binding, comparable within an allelic series)

## CCGAAAGC
HESX1 [1]
  binding signal: 6.49 upbm affinity estimate (log intensity, higher = more binding, comparable within an allelic series)
HESX1 [2]
  binding signal: 6.52 upbm affinity estimate (log intensity, higher = more binding, comparable within an allelic series)
HESX1 [4]
  binding signal: 6.56 upbm affinity estimate (log intensity, higher = more binding, comparable within an allelic series)
HESX1 [6]
  binding signal: 6.47 upbm affinity estimate (log intensity, higher = more binding, comparable within an allelic series)
HESX1 [8]
  binding signal: 6.52 upbm affinity estimate (log intensity, higher = more binding, comparable within an allelic series)
